Test results: PubChem BioAssay (EPA / NIEHS)
Active and inactive are the calls of the source. How the source made its calls: active means hit-call score of the fitted dose curve at least 0.9, where 1 is the maximum; inactive means score below 0.9.

Columns and labels:
Details in all cases: mRNA level, 48 h; actives raise or lower the signal
[1] = read-out: Cytochrome P450 (CYP2B6), CYP2B6 (gene 1555); test: LTEA_HepaRG_CYP2B6: Life Technologies and Expression Analysis (LTEA) Assay for Cytochrome P450 (CYP2B6) using HepaRG (AID 2283481)
In short: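 Read-out is CYP2B6 mRNA by TaqMan qRT-PCR, normalized to three housekeeping genes and fitted bidirectionally against 0.5% DMSO baseline. Human HepaRG cells received test chemicals for 48 h, top concentration 100 uM, half-log dilutions.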

[2] = read-out: Cytochrome P450 2C19 (Homo sapiens) (UniProt P33261); test: LTEA_HepaRG_CYP2C19: Life Technologies and Expression Analysis (LTEA) Assay for CYP2C19 using HepaRG (AID 2283482)
In short: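 HepaRG, 48 h chemical exposure, 8-pt half-log series from 100 uM in 0.5% DMSO, duplicates. Readout: CYP2C19 mRNA by TaqMan qRT-PCR, housekeeping-normalized. Bidirectional fit vs DMSO baseline; phenobarbital 1mM as induction control.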

[3] = read-out: CYP2C8 (gene 1558); test: LTEA_HepaRG_CYP2C8: Life Technologies and Expression Analysis (LTEA) Assay for CYP2C8 using HepaRG (AID 2283483)
In short: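 Differentiated human HepaRG cells were exposed for 48 h in serum-free induction medium to eight half-log concentrations up to 100 uM in 0.5% DMSO, in duplicate. CYP2C8 mRNA was measured by TaqMan qRT-PCR, normalized to ACTB, GAPDH and POLR2A, and fitted bidirectionally against DMSO.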

[4] = read-out: CYP2C9 (gene 1559); test: LTEA_HepaRG_CYP2C9: Life Technologies and Expression Analysis (LTEA) Assay for CYP2C9 using HepaRG (AID 2283484)
In short: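 Differentiated human HepaRG cells were exposed 48 h in serum-free induction medium to eight half-log concentrations up to 100 uM in 0.5% DMSO. CYP2C9 mRNA was measured by qRT-PCR, normalized to ACTB, GAPDH and POLR2A, and fitted bidirectionally against DMSO.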

[5] = read-out: CYP2E1 (gene 1571); test: LTEA_HepaRG_CYP2E1: Life Technologies and Expression Analysis (LTEA) Assay for CYP2E1 using HepaRG (AID 2283485)
In short: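 Differentiated HepaRG cells were treated in duplicate for 48 h with chemicals in 0.5% DMSO, from 100 uM downward in half-log dilutions. RNA was then analysed by qRT-PCR for CYP2E1 induction or loss.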

[6] = read-out: CYP4A11 (gene 1579); test: LTEA_HepaRG_CYP4A11: Life Technologies and Expression Analysis (LTEA) Assay for CYP4A11 using HepaRG (AID 2283486)
In short: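 CYP4A11 transcript levels were quantified by TaqMan qRT-PCR after HepaRG human liver cells were treated for 48 hours with test chemicals (top 100 uM, half-log dilutions, 0.5% DMSO). Gain or loss of signal was fitted relative to DMSO.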

[7] = read-out: Cytochrome P450 3A4 (Homo sapiens) (UniProt P08684); test: LTEA_HepaRG_CYP3A4: Life Technologies and Expression Analysis (LTEA) Assay for CYP3A4 using HepaRG (AID 2283487)
In short: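 HepaRG, 48 h exposure, 8-pt CRC from 100 uM (half-log), 0.5% DMSO, duplicates; serum-free induction medium. Readout: CYP3A4 mRNA, qRT-PCR, ACTB/GAPDH/POLR2A normalization. Bidirectional fit vs DMSO.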

[8] = read-out: DNA damage-inducible transcript 3 (DDIT3), DDIT3 (gene 1649); test: LTEA_HepaRG_DDIT3: Life Technologies and Expression Analysis (LTEA) Assay for DNA damage-inducible transcript 3 (DDIT3) using HepaRG (AID 2283488)
In short: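 Changes in DDIT3 transcript, in either direction relative to 0.5% DMSO vehicle, were quantified by TaqMan qRT-PCR after 48 h chemical exposure of HepaRG cells at 8 concentrations, maximum 100 uM.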

[9] = read-out: Pro-epidermal growth factor (Homo sapiens) (UniProt P01133); test: LTEA_HepaRG_EGF: Life Technologies and Expression Analysis (LTEA) Assay for Epidermal growth factor (EGF) using HepaRG (AID 2283489)
In short: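 qRT-PCR readout of EGF transcript after 48 h chemical exposure of HepaRG cells; eight concentrations from 100 uM down in half-log steps, duplicate wells, 0.5% DMSO vehicle. Bidirectional curve fitting against DMSO baseline.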

[10] = read-out: Early growth response protein 1 (EGR1) transcription factor, EGR1 (gene 1958); test: LTEA_HepaRG_EGR1: Life Technologies and Expression Analysis (LTEA) Assay for Early growth response protein 1 (EGR1) transcription factor using HepaRG (AID 2283490)
In short: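 Differentiated human HepaRG cells in serum-free induction medium were exposed in duplicate for 48 h to eight concentrations (top 100 uM, half-log steps) in 0.5% DMSO. EGR1 mRNA was quantified by qRT-PCR, normalized to ACTB, GAPDH and POLR2A, and fitted bidirectionally versus DMSO.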

[11] = read-out: Ezrin (EZR), EZR (gene 7430); test: LTEA_HepaRG_EZR: Life Technologies and Expression Analysis (LTEA) Assay for Ezrin (EZR) using HepaRG (AID 2283491)
In short: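 Read-out is EZR transcript level by qRT-PCR, normalized to three housekeeping genes and fitted bidirectionally against the DMSO control. Human HepaRG cells received test chemicals for 48 h at eight half-log concentrations up to 100 uM in 0.5% DMSO.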

[12] = read-out: Cytochrome P450 3A7 (Homo sapiens) (UniProt P24462); test: LTEA_HepaRG_CYP3A7: Life Technologies and Expression Analysis (LTEA) Assay for CYP3A7 using HepaRG (AID 2283492)
In short: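 CYP3A7 transcript levels were read by TaqMan qRT-PCR on Fluidigm arrays after 48 h chemical exposure of human HepaRG cells, with housekeeping-gene normalisation. Eight half-log concentrations up to 100 uM in 0.5% DMSO were tested in duplicate.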

[13] = read-out: Fatty Acid-Binding Protein 1 (FABP1), FABP1 (gene 2168); test: LTEA_HepaRG_FABP1: Life Technologies and Expression Analysis (LTEA) Assay for Fatty Acid-Binding Protein 1 (FABP1) using HepaRG (AID 2283494)
In short: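 Differentiated human HepaRG cells were exposed in duplicate for 48 h in serum-free induction medium to 8-point half-log concentration series topping at 100 uM in 0.5% DMSO. FABP1 mRNA measured by TaqMan qRT-PCR, normalized to ACTB/GAPDH/POLR2A; bidirectional fit versus DMSO.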

[14] = read-out: Cytochrome P450 4A22 (Homo sapiens) (UniProt Q5TCH4); test: LTEA_HepaRG_CYP4A22: Life Technologies and Expression Analysis (LTEA) Assay for Cytochrome P450 4A22 (CYP4A22) using HepaRG (AID 2283495)
In short: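 HepaRG, 48 h post-plating -> serum-free induction medium; dosed 48 h, duplicate, 8 conc. (100 uM top, half-log), 0.5% DMSO. Readout: CYP4A22 mRNA by qRT-PCR, ACTB/GAPDH/POLR2A normalization; gain/loss fit relative to DMSO.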

[15] = read-out: Cytochrome P450 7A1 (Homo sapiens) (UniProt P22680); test: LTEA_HepaRG_CYP7A1: Life Technologies and Expression Analysis (LTEA) Assay for Cytochrome P450 7A1 (CYP7A1) using HepaRG (AID 2283496)
In short: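 Gene expression endpoint in human HepaRG liver cells treated for 48 h with test chemicals (up to 100 uM, 0.5% DMSO). Values come from bidirectional concentration-response fitting versus DMSO.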

[16] = read-out: Glutathione S-Transferase (GSTA2), GSTA2 (gene 2939); test: LTEA_HepaRG_GSTA2: Life Technologies and Expression Analysis (LTEA) Assay for Glutathione S-Transferase (GSTA2) using HepaRG (AID 2283497)
In short: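 Human HepaRG cells, plated 48 h, then exposed in serum-free induction medium for 48 h to eight half-log concentrations up to 100 uM in 0.5% DMSO, duplicate. GSTA2 mRNA by qRT-PCR, normalized to ACTB/GAPDH/POLR2A; bidirectional fit versus DMSO.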

[17] = read-out: Glutamate-cysteine ligase catalytic (GCLC), GCLC (gene 2729); test: LTEA_HepaRG_GCLC: Life Technologies and Expression Analysis (LTEA) Assay for Glutamate-cysteine ligase catalytic (GCLC) using HepaRG (AID 2283498)
In short: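 Differentiated human HepaRG cells, plated 48 h then switched to serum-free induction medium, were exposed in duplicate for 48 h to 8 half-log concentrations topping at 100 uM in 0.5% DMSO. GCLC mRNA was quantified by qRT-PCR against ACTB, GAPDH and POLR2A.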

[18] = read-out: growth arrest and DNA damage 45 (GADD45G), GADD45G (gene 10912); test: LTEA_HepaRG_GADD45G: Life Technologies and Expression Analysis (LTEA) Assay for growth arrest and DNA damage 45 (GADD45G) using HepaRG (AID 2283499)
In short: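 HepaRG, 48 h exposure, top 100 uM, half-log 8-point series, 0.5% DMSO vehicle, duplicates. Readout: GADD45G transcript by qRT-PCR (Fluidigm array), housekeeping-normalised (ACTB/GAPDH/POLR2A). Bidirectional curve fit vs DMSO baseline.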

[19] = read-out: Glutamate-cysteine ligase regulatory (GCLM), GCLM (gene 2730); test: LTEA_HepaRG_GCLM: Life Technologies and Expression Analysis (LTEA) Assay for Glutamate-cysteine ligase regulatory (GCLM) using HepaRG (AID 2283500)
In short: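 Human liver HepaRG cultures receive test chemicals for 48 hours at up to 100 uM in 0.5% DMSO. GCLM expression is measured by qRT-PCR and analysed for increases or decreases against vehicle.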

[20] = read-out: CYP3A5 (gene 1577); test: LTEA_HepaRG_CYP3A5: Life Technologies and Expression Analysis (LTEA) Assay for CYP3A5 using HepaRG (AID 2283493)
In short: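 mRNA induction or loss of CYP3A5 assessed in HepaRG after 48 h dosing, 100 uM top concentration, duplicate wells; TaqMan qRT-PCR with ACTB, GAPDH, POLR2A normalization; 0.5% DMSO as negative control.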

Measured: AC50

Sequence of Cytochrome P450 3A4 (Homo sapiens) (P08684 whole entry, looked up): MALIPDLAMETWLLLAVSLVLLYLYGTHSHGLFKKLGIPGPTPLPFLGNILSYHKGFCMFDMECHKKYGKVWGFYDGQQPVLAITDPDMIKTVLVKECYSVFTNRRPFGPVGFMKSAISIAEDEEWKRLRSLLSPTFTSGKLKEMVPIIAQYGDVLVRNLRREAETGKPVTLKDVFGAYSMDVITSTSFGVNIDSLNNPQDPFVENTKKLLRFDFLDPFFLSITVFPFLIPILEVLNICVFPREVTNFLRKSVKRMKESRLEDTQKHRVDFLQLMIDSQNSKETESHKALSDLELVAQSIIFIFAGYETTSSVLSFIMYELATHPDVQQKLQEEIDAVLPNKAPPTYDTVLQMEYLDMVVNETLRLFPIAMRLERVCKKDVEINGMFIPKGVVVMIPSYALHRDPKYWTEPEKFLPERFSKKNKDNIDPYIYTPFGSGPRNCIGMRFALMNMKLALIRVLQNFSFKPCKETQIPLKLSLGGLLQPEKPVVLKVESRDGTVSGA
Sequence of Cytochrome P450 3A7 (Homo sapiens) (P24462 whole entry, looked up): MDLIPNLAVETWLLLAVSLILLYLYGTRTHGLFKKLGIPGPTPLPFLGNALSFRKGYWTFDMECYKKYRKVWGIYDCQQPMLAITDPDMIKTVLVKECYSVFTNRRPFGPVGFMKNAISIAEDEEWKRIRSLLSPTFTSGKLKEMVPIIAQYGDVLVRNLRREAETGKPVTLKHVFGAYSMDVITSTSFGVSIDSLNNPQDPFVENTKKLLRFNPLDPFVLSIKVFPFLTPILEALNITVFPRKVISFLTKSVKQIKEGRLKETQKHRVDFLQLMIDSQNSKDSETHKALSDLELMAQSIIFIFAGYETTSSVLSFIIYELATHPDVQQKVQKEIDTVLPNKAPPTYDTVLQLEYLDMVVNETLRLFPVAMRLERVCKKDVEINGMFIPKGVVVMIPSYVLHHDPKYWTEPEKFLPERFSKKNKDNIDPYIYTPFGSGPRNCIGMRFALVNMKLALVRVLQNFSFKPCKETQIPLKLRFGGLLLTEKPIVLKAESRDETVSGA
Sequence of Cytochrome P450 2C19 (Homo sapiens) (P33261 whole entry, looked up): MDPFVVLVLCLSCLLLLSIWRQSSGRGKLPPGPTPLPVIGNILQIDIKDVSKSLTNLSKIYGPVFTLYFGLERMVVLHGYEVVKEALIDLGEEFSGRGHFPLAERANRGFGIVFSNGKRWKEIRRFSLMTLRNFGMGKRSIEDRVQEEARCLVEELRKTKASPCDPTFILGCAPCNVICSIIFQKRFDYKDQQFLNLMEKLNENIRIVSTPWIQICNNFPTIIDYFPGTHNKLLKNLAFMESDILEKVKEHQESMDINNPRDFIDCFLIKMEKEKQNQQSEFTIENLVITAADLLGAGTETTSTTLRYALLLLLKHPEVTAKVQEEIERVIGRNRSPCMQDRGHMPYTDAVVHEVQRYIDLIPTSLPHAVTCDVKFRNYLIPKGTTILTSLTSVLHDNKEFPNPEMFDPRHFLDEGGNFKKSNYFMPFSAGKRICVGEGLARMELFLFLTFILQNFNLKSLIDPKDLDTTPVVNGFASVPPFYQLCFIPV

Oc1ccccc1-c1ccccc1
not listed: [20]
inactive: all other assays above

CC1COC(Cn2cncn2)(c2ccc(Oc3ccc(Cl)cc3)cc2Cl)O1 (centres undefined)
active: [1] 9.66 µM | [2] 27.1 µM | [3] 9.46 µM | [4] 15.7 µM | [5] 8.67 µM | [6] 12.9 µM | [7] 23.2 µM | [8] 12 µM | [10] 63.2 µM | [11] 0.479 µM | [20] 84.1 µM | [13] 23.3 µM | [14] 15.5 µM | [15] 13.8 µM | [16] 19.7 µM | [18] 12.2 µM
inactive: [9] | [12] | [17] | [19]

CON(C)C(=O)Nc1ccc(Cl)c(Cl)c1
inactive: [3] | [4] | [8] | [9] | [10] | [11] | [12] | [20] | [18]
active: [1] 24 µM | [2] 65.1 µM | [5] 77.6 µM | [6] 86.6 µM | [7] 78.6 µM | [13] 37.6 µM | [14] 84.4 µM | [15] 16.8 µM | [16] 50 µM | [17] 80 µM | [19] 73.2 µM

COc1cnc(OC)n2nc(NS(=O)(=O)c3c(OCC(F)F)cccc3C(F)(F)F)nc12
active: [1] 6.02 µM | [2] 10.8 µM | [5] 30.2 µM | [6] 11.5 µM | [7] 8.2 µM | [14] 9.46 µM | [15] 26.2 µM
inactive: all other assays above

CCOP(=S)(OCC)SCn1c(=O)oc2cc(Cl)ccc21
active: [1] 17.7 µM
inactive: all other assays above

Fc1ccc(Oc2ccnc3cc(Cl)cc(Cl)c23)cc1
active: [1] 11.9 µM | [3] 86.6 µM | [4] 86.8 µM | [5] 77.7 µM | [6] 70.1 µM | [8] 65.1 µM | [9] 32.8 µM | [12] 79.4 µM | [13] 87 µM | [14] 82.6 µM | [15] 90.5 µM | [16] 83.6 µM
inactive: [2] | [7] | [10] | [11] | [20] | [17] | [18] | [19]
